Measurements published in PubChem BioAssay AID488969 (Vanderbilt High Throughput Screening Facility, 2010).
Over roughly 110,000 compounds, “z-score” has its median near -0.1; the highest 2% begin near 2. The sample as a whole holds a higher share of the highest values than the screen did. The source made the active and inactive calls.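 The calls were made as follows: active = z-score in the third read window above 3 or below -3; inactive = the rest.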

Molecular target: Metabotropic glutamate receptor 8 (Rattus norvegicus) (UniProt P70579)
Sequence (P70579 whole entry, looked up): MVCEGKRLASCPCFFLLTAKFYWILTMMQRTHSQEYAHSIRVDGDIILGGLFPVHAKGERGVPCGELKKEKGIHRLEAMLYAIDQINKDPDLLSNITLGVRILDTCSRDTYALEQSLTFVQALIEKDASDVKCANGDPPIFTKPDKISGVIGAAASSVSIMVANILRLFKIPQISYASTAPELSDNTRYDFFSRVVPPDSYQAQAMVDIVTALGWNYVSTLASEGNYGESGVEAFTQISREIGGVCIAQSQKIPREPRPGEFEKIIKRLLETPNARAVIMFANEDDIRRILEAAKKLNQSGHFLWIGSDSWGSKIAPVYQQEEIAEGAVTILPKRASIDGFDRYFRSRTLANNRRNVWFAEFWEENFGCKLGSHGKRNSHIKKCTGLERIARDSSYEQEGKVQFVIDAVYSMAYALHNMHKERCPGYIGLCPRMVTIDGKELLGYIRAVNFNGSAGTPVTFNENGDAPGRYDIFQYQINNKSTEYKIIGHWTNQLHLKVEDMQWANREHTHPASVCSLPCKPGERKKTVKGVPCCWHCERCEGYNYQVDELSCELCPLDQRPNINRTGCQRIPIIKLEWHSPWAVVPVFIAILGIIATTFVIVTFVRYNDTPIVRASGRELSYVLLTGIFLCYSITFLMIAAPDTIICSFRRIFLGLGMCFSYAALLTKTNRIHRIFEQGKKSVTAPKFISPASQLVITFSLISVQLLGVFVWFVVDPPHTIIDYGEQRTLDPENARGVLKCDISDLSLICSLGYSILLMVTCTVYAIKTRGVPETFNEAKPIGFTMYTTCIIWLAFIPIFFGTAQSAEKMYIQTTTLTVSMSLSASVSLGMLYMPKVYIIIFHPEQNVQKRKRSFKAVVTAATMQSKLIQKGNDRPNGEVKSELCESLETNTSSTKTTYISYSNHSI
Test: mGluR8 Gi/Go-coupled signaling modulation – cell-based, rat, thallium flux, HTS, primary screen (AID 488969)
Conditions: HEK293 rat mGluR8, GIRK (G protein-gated inwardly rectifying potassium channel) thallium flux, FluoZin2; at 10 µM; stronger effect = higher value; submaximal glutamate (EC20) added with thallium

Compound | z-score
O=C(CSc1nc2nc3c(cc2c(=O)n1-c1ccccc1)CCCC3)Nc1ccccc1 | -0.468
COc1ccc(/C=N/NC(=O)C(=O)Nc2ccccn2)cc1OC | 0.813
Cc1ccccc1OCC(O)Cn1nnc2ccccc21 (stereo unspecified) | -0.244
Cc1nnc(NC(=O)CCSc2ccccc2)s1 | 2.67
O=C(C1CCN(S(=O)(=O)N2CCOCC2)CC1)N1CCc2ccccc21 | -1.37
COc1cccc2sc(NC(=O)c3ccc(Br)s3)nc12 | 0.601
COc1ccc(C(=O)c2ccc(CC#N)s2)cc1 | -0.0619
COc1ccc(Cl)cc1N(C)C(=O)CCc1nc(-c2ccc(C)cc2)no1 | 0.139
Cc1cc(NC(=O)CCC(=O)NNC(=O)c2ccc(C(C)(C)C)cc2)no1 | -0.141
Cc1cc(=O)oc2cc(OCC(=O)OCc3nnc(-c4ccccc4)o3)ccc12 | -0.34
CCCCCCCC(=O)NNC(=O)c1ccc([N+](=O)[O-])cc1 | -0.209
Cc1ccc2c(Cl)cc(Cl)c(OCC(=O)Nc3cccc(S(=O)(=O)N(C)C)c3)c2n1 | 0.415
COc1ccc(Nc2ccc(S(=O)(=O)N3CCCCC3)cc2[N+](=O)[O-])cc1Cl | 0.547
Cc1nc2nc(-c3ccco3)[nH]n2c(=O)c1Cc1ccccc1 | -1.16
O=C(Nc1ccc(F)cc1F)c1ccco1 | -0.0416
Cc1ccc(OCCSc2nnc(-c3ccncc3)n2C)cc1 | -0.157
O=C(COC(=O)C12CC3CC(CC(C3)C1)C2)Nc1nc2c(F)c(F)c(F)cc2s1 | -0.635
CC1CCc2nn(CC(=O)NCCN3CCCCC3C)cc2C1 (stereo unspecified) | 0.216
COCCNC(=O)/C(C#N)=C/c1ccc(-c2ccc(S(=O)(=O)N3CCOCC3)cc2)o1 | -0.137
O=C(NC1CCCCCC1)C1C2C=CC3(CN(Cc4cccnc4)C(=O)C13)O2 (stereo unspecified) | 0.211
COc1ccccc1/C=C/C=N/N1CCN(Cc2ccc(Cl)cc2)CC1 | -0.494
Cc1ccccc1C(=O)NNC(=S)NC(=O)COc1ccccc1 | 4.25 (active)

Compound | z-score
CCCN(/C=N/c1sc2c(c1C#N)CCCCC2)CCC | -0.155
CCCC12CN3CCN(CC(C3)/C1=N\NC(=O)c1ccccc1N)C2 | -0.119
C=C(C)CSc1nnc(CCNC(=O)OC(C)(C)C)o1 | 2.19
Cc1ccccc1NC(=S)NCc1cccn1C | -0.488
O=C(NNC(=O)[C@@H]1CCCC[C@@H]1C(=O)O)c1cccs1 | 0.534
CN(Cc1ccc(-n2cccn2)cc1)C(=O)c1cnn2c1NC(c1ccco1)CC2C(F)(F)F (stereo unspecified) | -0.35
CC(C)(C)c1ccc(NC(=O)COC(=O)c2ccc([N+](=O)[O-])s2)cc1 | 2.01
O=C(COc1cccc(Br)c1)NN=C1c2ccccc2-c2ccccc21 | 0.184
O=C(Cc1csc(Nc2nc(=S)[nH]c3ccccc23)n1)NCc1cccc(Cl)c1 | 6.85 (active)
CCc1ccc(OCC(=O)NC(=S)Nc2ccc(F)cc2)c(Br)c1 | 0.182
CCCCNC(=O)CSc1nc2cc(OC)c(OC)cc2c(=O)n1Cc1ccc(OC)cc1 | -0.298
C(=C\c1cccc2ccccc12)/c1nnc(-c2cccs2)o1 | -0.201
OC(COc1ccccc1)Cn1c2ccccc2c2ccccc21 (stereo unspecified) | -0.0732
Cc1cccc(C)c1NC(=S)NNc1ncc(C(F)(F)F)cc1Cl | 0.289
Cc1cccc(NCc2ccccc2O)c1C | 0.825
Cc1ccc(-n2nnnc2SCC(=O)NCCC2=CCCCC2)c(C)c1 | 0.08
Cc1ccc(SCc2cc(-c3ccc(Cl)cc3)on2)cc1 | 0.048
CCC(c1nnnn1Cc1ccc(OC)cc1)N(CCCO)Cc1cc2cc3c(cc2[nH]c1=O)OCO3 (stereo unspecified) | 5.57 (active)
O=C(Nc1cccc2ccccc12)N1CCN(c2ccccc2)CC1 | -0.177
Cc1nc2ccccc2c(=O)n1/N=C/c1ccccc1 | -0.0985
CSc1nccc(Oc2ccc(C#N)cc2)n1 | -0.172
COc1ccc2[nH]c(C)c(C(=O)CN3CC(C)OC(C)C3)c2c1 (stereo unspecified) | 2.96

Compound | z-score
O=C(CN1C(=O)C2CC=CCC2C1=O)Nc1nnc(SCc2ccc(Cl)cc2)s1 (stereo unspecified) | -0.31
N#Cc1ccc(C(=O)Nc2nnc(-c3ccccn3)o2)cc1 | -0.232
CCN(CC)S(=O)(=O)c1cc(Br)c(C)cc1OC | -0.159
O=C1C=C(NCc2ccco2)CCC1 | 2
C#CCn1c(=NC(=O)c2ccccc2[N+](=O)[O-])sc2cc(S(C)(=O)=O)ccc21 | -0.119
CC(C)=C1C2CCC1C1C(=O)N(c3nc(-c4ccc(C(C)C)cc4)c(C)s3)C(=O)C21 (stereo unspecified) | -0.0235
CCC(=O)N/C(=N\OCc1ccc(F)cc1)c1nonc1NC(=O)CC | -0.064
Cc1ccc(C2c3c(oc4ccccc4c3=O)C(=O)N2CCCN2CCOCC2)o1 (stereo unspecified) | 0.634
CCn1cc(C(=O)OCC(=O)c2cc(C)n(-c3ccccc3F)c2C)c(=O)c2ccc(C)nc21 | -0.711
Cc1occc1C(=O)Nc1ccc2ccccc2c1 | 2.19
COCCN(C(=O)COc1ccccc1)c1nnc(-c2cccnc2)s1 | -0.132
CCOc1ccc2c(c1)c(N=Nc1cccc(C(=O)O)c1)c(O)n2C | -0.0674
Cc1cc(C)c2cccc(NC(=S)NC(=O)c3ccccc3)c2n1 | 0.2
COCC(=O)Nc1nc2ccc(C)cc2s1 | 0.0888
CC(=O)Cc1nsc(NC(=O)c2cn(-c3ccccc3)nc2-c2ccc(Br)cc2)n1 | 0.229
O=C(CSc1nc(-c2ccc(F)cc2)cs1)N1CCc2ccccc21 | -0.119
C=CCOc1cccc(C2/C(=C(/O)c3ccccc3)C(=O)C(=O)N2CCN2CCOCC2)c1 (stereo unspecified) | -0.193
CCCn1nnnc1NC(=O)c1ccc2ccccc2c1 | 8.08 (active)
CCN(CC)S(=O)(=O)c1cc(NC(=O)COC(=O)c2sc3ccccc3c2Cl)ccc1C | -0.0136
Cc1cccc(OCC(=O)Nc2nc3ccc([N+](=O)[O-])cc3s2)c1 | 2.05
O=C(CSc1ccsc1[N+](=O)[O-])N1CCN(c2ccccc2)CC1 | -0.247
c1ccc(COc2ccc(Nc3ncnc4nc[nH]c34)cc2)cc1 | 0.0418

Compound | z-score
CCOC(=O)c1c(C=O)c(C)n(Cc2ccc(Cl)cc2)c1C | 0.0766
O=C(CN1CCOCC1)Nc1ccc(C2CCCCC2)cc1 | 2.23
COc1cccc(/C=N/NC(=O)CCn2nnc3ccccc32)c1 | 2.1
CN(CCCC(=O)NCc1ccco1)S(=O)(=O)c1ccccc1 | 2.39
CCCCCc1nnc(NC(=O)Cc2cccs2)s1 | 12.3 (active)
COC(=O)c1ccccc1NC(=O)C1CCC(=O)N1S(=O)(=O)c1ccc(C)cc1 (stereo unspecified) | 0.251
CCN(CC)S(=O)(=O)c1ccc(N=Nc2c(C)[nH]n(C(N)=S)c2=O)cc1 | 0.608
CCOc1ccc2nc(/N=C/c3nc(-c4ccc(Br)cc4)oc3O)sc2c1 | 0.754
C=CCN(C)CC/C=C1\c2ccccc2CSc2ccccc21 | 1.99
COc1cc(NC(=O)c2cc3sccc3n2C)cc(OC)c1 | -0.0259
COc1ccc(OC)c(NC(=O)CSc2nc(C)cs2)c1 | 0.389
CCNC(=O)C1CC(=O)N(CC)C(=Nc2cc(Cl)c(O)c(Cl)c2)S1 (stereo unspecified) | 0.28
O=C(Nc1nnc(-c2ccc3c(c2)CCCC3)o1)C1CCCCC1 | -0.309
CN1CCN(S(=O)(=O)c2cccc(S(=O)(=O)c3ccc(Cl)cc3)c2)CC1 | 0.2
CC(C)CNC(=S)NNC(=O)c1ccc(OC(F)F)cc1 | -0.0885
CN(C)CC(O)COc1ccc(-c2ccc(C#N)cc2)cc1 (stereo unspecified) | 2.48
CC(C)OC(=O)c1c(NS(=O)(=O)c2ccccc2)sc2c1CCCC2 | 12.3 (active)
CC1CC1C(=O)OCC(=O)NC(=O)NCc1ccco1 (stereo unspecified) | -0.131
COC(=O)c1c(NC(=O)c2ccccc2N(C)S(=O)(=O)c2ccccc2)sc2c1CCCC2 | -0.215
CC(C)N=c1scc(-c2cccs2)n1/N=C/c1ccc(O)c(O)c1O | 4.07 (active)
Cc1conc1NC(c1cccs1)c1ccc2cccnc2c1O (stereo unspecified) | 3.41 (active)
Fc1ccc(NC(=S)N2CCCc3ccccc32)cc1 | -0.143

Compound | z-score
O=C(Nc1ccc(S(=O)(=O)Nc2ncccn2)cc1)c1ccc(Br)s1 | 0.347
Cn1c(=O)c(C(=S)NC(=O)C2CC2)c(N)n(Cc2ccccc2)c1=O | 0.362
Cc1cc2c(cc1C)C(c1ccccc1Br)CC(=O)N2 (stereo unspecified) | 0.617
Cc1ccc(S(=O)(=O)N(C)Cc2cc3ccccc3[nH]c2=O)cc1 | -0.0752
CC(C)CCn1c(O)c(N=Nc2ccccn2)c2ccccc21 | 1.19
CCOc1ccc(NC(=O)Nc2ccc(N(C)C(C)=O)cc2)cc1 | 0.478
CCc1nc2ccccc2[nH]1 | 0.00543
CCN(c1nc(C)cc(OC)n1)S(=O)(=O)c1ccccc1 | -0.243
CN(C)C(=O)N1CCCC(C(=O)NCc2ccccc2)C1 (stereo unspecified) | -0.341
COC(=O)c1nn(Cc2ccccc2)c(=O)c2ccccc12 | 0.721
CC(C)c1ccc(-n2cccc2/C=C2/C(=N)N3C=CSC3=NC2=O)cc1 | 2.17
O=C1c2cccc3cccc(c23)C(=O)N1CCN1CCN(C(=S)Nc2ccc(F)cc2)CC1 | -0.203
CC(C)(C)NS(=O)(=O)c1ccc(CCC(=O)Nc2cc(Cl)ccc2Oc2ccccc2)cc1 | 0.0264
COc1ccc(OC)c(NC(=O)C(Sc2ccccc2)c2ccccc2)c1 (stereo unspecified) | 0.629
Cc1cc(C)n(-c2nc(NCC3CCCO3)c3c4c(sc3n2)COC(C)(C)C4)n1 (stereo unspecified) | -2
CC(=O)c1c(C)nn(C(C)CC(=O)O)c1C (stereo unspecified) | -0.0267
O=C(Nc1cc(C(F)(F)F)ccc1N1CCOCC1)c1cccs1 | 1.15
CC1(C)CC(c2nc(-c3ccc(Br)cc3)cs2)CCS1 (stereo unspecified) | 2.26
